Reference: the supplement of paper PMC10849652
Targets with a hit are over-represented here; the source holds about 8,800 in all. About 0.5% of all pairs of compound and target were hits. A number with no mark means an inactive call.

compound: c1ccc([C@@H]2C[C@H]2NC2CCNCC2)cc1; experiment: log2 fold change, soluble protein after heating vs DMSO (PISA); higher = thermal stabilisation; K562 lysate, 10 uM; active = over 0.2 and 3.5 SD of the protein, either way, in both replicates (recomputed)
Outline: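 Values give the log-two fold change in thermal stability against solvent controls, from duplicates. Crude K562 extract at 1 mg/mL protein, made by dounce homogenisation in PBS pH 7.4 with 1 mM MgCl2, was treated with 10 μM compound for 30 min. After 3 min heating across 48°C-58°C, aliquots were pooled, adjusted to 0.5% NP-40 at 4°C and centrifuged at 21,000xg for 90 min. The supernatant was measured by TMTpro 16plex LC-MS/MS with channel sums equalised.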

Sequence of UniProt Q9Y573 (Q9Y573 whole entry, looked up): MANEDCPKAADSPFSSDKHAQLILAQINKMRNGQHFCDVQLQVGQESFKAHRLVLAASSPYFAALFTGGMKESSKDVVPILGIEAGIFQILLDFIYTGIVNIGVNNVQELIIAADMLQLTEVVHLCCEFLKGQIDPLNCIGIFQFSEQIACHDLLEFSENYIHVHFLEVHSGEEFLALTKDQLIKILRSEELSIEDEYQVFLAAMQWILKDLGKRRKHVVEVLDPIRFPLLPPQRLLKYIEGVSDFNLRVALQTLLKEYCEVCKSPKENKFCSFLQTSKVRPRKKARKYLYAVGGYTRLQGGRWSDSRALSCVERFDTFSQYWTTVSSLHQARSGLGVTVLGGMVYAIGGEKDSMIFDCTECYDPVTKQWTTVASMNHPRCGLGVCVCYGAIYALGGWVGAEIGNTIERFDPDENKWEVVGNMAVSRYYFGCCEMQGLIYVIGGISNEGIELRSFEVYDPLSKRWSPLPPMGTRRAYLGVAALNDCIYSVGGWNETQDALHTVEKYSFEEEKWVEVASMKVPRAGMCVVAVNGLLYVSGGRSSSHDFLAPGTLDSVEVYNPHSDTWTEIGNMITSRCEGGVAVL
Sequence of UniProt Q9HAV0 (Q9HAV0 whole entry, looked up): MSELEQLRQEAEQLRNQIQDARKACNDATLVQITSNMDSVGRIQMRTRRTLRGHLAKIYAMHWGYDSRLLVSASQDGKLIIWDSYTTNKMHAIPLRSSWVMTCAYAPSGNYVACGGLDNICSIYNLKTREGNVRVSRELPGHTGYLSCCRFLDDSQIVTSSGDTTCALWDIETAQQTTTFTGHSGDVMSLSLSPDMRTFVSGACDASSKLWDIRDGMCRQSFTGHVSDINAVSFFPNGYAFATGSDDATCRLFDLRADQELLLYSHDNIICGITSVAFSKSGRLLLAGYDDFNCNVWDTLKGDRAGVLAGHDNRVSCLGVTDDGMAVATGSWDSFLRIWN
Sequence of UniProt Q9H9Y4 (Q9H9Y4 whole entry, looked up): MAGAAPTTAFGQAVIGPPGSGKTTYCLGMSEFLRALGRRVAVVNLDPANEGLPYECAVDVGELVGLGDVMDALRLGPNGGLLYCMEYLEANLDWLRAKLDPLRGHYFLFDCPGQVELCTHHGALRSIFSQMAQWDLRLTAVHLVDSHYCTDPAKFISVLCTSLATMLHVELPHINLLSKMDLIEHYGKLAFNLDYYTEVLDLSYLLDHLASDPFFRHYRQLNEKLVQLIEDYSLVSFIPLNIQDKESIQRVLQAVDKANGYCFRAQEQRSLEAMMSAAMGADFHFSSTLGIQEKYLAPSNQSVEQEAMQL
Sequence of UniProt P22692 (P22692 whole entry, looked up): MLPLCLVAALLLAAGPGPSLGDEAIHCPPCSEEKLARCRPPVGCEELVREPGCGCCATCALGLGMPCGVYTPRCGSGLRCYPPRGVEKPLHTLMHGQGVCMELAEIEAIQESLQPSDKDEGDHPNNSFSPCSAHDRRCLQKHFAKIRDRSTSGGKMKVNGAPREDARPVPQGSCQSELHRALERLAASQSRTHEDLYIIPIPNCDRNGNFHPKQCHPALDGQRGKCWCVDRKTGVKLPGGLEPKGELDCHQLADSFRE
Sequence of UniProt Q9BQQ3 (Q9BQQ3 whole entry, looked up): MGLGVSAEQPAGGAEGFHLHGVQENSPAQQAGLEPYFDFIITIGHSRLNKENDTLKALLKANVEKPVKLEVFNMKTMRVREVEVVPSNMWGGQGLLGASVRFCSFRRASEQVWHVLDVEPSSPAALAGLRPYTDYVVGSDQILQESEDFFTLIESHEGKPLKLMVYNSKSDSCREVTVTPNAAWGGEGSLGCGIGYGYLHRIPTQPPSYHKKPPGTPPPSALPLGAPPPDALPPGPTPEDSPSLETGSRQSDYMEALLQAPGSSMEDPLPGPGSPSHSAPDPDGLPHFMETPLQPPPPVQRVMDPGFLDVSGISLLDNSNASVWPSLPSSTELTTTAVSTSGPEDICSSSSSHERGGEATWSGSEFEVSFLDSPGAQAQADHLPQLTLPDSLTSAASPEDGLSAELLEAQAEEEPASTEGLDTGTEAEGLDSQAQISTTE
Sequence of UniProt Q9Y5Q9 (Q9Y5Q9 whole entry, looked up): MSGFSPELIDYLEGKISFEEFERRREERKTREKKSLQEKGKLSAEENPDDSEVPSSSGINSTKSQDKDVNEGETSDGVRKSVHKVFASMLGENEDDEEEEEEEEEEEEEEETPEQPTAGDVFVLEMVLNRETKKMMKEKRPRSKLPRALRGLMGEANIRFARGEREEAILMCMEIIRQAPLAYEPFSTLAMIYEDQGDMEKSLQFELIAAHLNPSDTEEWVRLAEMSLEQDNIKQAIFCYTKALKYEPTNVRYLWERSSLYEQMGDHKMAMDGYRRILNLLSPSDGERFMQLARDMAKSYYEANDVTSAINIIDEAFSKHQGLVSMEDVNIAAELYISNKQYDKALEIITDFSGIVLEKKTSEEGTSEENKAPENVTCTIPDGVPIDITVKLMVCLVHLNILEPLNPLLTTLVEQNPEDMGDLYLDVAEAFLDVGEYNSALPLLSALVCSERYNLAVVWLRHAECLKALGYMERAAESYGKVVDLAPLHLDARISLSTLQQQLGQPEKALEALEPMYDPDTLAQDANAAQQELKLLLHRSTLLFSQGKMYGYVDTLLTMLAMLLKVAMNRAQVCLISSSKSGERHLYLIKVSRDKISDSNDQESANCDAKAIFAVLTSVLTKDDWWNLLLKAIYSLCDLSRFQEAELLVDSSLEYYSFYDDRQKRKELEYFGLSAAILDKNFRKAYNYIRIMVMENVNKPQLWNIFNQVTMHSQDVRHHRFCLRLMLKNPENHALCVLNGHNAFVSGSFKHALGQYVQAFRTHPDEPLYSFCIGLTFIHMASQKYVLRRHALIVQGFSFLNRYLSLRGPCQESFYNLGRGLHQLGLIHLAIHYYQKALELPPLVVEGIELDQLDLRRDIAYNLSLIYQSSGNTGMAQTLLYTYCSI
Sequence of UniProt Q8TF64 (Q8TF64 whole entry, looked up): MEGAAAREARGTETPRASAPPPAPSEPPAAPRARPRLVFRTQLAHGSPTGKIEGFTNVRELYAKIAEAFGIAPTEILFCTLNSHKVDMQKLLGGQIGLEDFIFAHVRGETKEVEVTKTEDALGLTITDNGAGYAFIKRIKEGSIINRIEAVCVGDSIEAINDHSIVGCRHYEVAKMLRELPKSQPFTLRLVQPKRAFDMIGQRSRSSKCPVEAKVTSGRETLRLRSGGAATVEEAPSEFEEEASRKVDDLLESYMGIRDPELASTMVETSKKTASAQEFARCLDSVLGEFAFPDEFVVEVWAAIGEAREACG
Sequence of UniProt Q9Y4H2 (Q9Y4H2 whole entry, looked up): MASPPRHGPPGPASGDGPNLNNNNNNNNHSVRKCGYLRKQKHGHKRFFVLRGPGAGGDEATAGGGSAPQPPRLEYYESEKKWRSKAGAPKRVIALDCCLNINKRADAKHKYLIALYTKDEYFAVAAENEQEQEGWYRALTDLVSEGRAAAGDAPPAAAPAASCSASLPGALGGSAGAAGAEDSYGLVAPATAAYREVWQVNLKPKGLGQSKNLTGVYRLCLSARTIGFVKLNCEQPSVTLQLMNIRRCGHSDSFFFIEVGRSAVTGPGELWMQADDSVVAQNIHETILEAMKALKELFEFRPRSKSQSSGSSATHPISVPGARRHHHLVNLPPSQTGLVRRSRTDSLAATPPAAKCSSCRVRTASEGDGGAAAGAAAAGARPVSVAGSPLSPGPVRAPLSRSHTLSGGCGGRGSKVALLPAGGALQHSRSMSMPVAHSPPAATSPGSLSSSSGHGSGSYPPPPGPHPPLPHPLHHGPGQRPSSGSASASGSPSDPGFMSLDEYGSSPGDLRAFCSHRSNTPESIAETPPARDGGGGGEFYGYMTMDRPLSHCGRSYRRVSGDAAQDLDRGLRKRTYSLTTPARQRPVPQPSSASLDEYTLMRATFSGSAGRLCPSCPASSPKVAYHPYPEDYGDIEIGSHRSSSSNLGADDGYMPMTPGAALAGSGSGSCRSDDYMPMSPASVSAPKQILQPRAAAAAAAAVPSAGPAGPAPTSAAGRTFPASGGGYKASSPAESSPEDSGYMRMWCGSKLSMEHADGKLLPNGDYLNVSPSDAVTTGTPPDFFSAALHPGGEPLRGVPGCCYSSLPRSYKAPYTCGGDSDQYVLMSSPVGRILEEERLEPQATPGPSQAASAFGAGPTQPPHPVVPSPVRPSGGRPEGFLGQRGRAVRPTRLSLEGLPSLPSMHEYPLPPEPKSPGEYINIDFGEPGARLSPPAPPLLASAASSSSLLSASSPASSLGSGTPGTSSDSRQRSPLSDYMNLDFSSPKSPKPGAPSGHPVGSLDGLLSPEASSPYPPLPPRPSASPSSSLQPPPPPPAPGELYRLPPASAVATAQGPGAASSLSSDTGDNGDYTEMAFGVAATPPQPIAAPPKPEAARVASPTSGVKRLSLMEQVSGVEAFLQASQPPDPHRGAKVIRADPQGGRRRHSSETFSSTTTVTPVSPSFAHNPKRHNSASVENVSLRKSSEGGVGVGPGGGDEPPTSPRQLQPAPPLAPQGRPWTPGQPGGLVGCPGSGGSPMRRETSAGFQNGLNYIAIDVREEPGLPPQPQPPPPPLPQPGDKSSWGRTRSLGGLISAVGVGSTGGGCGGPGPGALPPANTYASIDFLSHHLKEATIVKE
Sequence of UniProt Q01581 (Q01581 whole entry, looked up): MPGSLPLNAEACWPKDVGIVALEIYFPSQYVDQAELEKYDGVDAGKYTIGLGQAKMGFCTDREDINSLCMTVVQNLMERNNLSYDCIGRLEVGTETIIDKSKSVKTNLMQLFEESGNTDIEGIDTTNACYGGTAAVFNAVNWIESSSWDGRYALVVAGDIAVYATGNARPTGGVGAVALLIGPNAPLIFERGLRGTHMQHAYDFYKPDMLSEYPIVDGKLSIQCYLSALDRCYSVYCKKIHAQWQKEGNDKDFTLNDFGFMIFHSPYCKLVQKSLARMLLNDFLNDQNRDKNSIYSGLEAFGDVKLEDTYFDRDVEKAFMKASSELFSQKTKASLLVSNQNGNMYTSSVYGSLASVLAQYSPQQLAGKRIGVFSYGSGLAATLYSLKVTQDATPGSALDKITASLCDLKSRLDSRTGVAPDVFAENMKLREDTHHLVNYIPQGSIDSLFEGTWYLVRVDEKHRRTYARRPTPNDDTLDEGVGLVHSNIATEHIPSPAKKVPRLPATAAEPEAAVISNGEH

Target | log2 fold change
GPN2 (UniProt Q9H9Y4) | -0.034
HMGA1 isoform 2 (UniProt P17096) | 0.419
H3-3A (UniProt P84243) | -0.004
HNRNPUL1 (UniProt M0R247) | -0.044
HOMER3 (UniProt Q9NSC5) | 0
IGFBP4 (UniProt P22692) | -0.171
KATNBL1 (UniProt Q9H079) | -0.071
HSPBAP1 (UniProt Q96EW2) | 0.006
HIST2H2AA3 (UniProt Q6FI13) | 0.277
HNRNPH2 (UniProt P55795) | -0.011
GUSB (UniProt P08236) | -0.313
GRB10 (UniProt Q13322) | -0.078
JAK3 (UniProt P52333) | 0.254
GTPBP6 (UniProt O43824) | 0.118
IPP (UniProt Q9Y573) | 0.02
GNB4 (UniProt Q9HAV0) | -0.05
HECTD4 (UniProt J3KPF0) | 0.043
HMGCS1 (UniProt Q01581) | -0.009
ITGB1BP2 (UniProt Q9UKP3) | -0.029
GON4L (UniProt Q3T8J9) | 0.466 (active)
IRS2 (UniProt Q9Y4H2) | -0.354
GYPA, A0A2R8Y7F9 | -0.163
GORASP1 (UniProt Q9BQQ3) | 0.042
HSD17B12 (UniProt Q53GQ0) | -0.108
HEATR3 (UniProt Q7Z4Q2) | 0.028
GTF3C3 (UniProt Q9Y5Q9) | 0.032
HECTD3 (UniProt Q5T447) | 0.06
ISL2 (UniProt Q96A47) | 0.207
GIPC3 (UniProt Q8TF64) | -0.075
HSPA8 (UniProt E9PN89) | -0.393
